The list is not random: actives were taken first. Their share in the collection is about 12%.
CHX counter: affects cycloheximide protein synthesis inhibition readout, counter-screen; max response, %; cell reporter, cycloheximide protein synthesis inhibition counterscreen; hit rate 12% among 300,000; in the data active = max response mostly above about 13%, no sharp cut-off; inactive = mostly below about 14%; also: read at 38.3 µM for the half of the compounds with a filed dose
Shiga inhibitor: Shiga toxin inhibition; inhibition, % at 38.7 µM; Vero cells, Shiga toxin protein synthesis inhibition reporter; hit rate 9.2% among 290,000; in the data active = inhibition mostly above about 28%, no sharp cut-off; inactive = mostly below about 43%
Sm TGR block: inhibitors of Schistosoma mansoni thioredoxin glutathione reductase; Potency, µM (doses to about 114 µM), hits mostly inhibitors; purified TGR, DTNB reduction, TNB absorbance 405 nm; Q962Y6; AID 485364; hit rate 3% among 360,000; active = well fitted inhibition curve with a large enough effect; inconclusive = small, poorly fitted or top-dose-only effect; inactive = no such curve, though single readings can be large or run the other way; also: nearly all actives have a fitted effect of over 60% in size
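Kinetic colorimetric format: TGR-catalysed, NADPH-driven DTNB reduction monitored via TNB absorbance. Enzyme dispensed at 20 nM; compound exposure 15 min at room temperature before reaction start.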
FMDV antiviral: foot and mouth disease virus antiviral activity; FMDV antiviral cell-based qHTS; AID 1159524; hit rate 1.2% among 410,000; Potency, µM (highest dose often 57.9 µM), most hits filed as inhibitors; calls by dose curve; tested in HEK293T cells; also: read-out not given here; nearly all actives have a fitted effect of over 45% in size
Numbers stand for hits; i = inactive; ? = inconclusive; nt = no result given; + = active, no number; ! = a repeat was not active.

SMILES	CHX counter	Shiga inhibitor	Sm TGR block	FMDV antiviral
Cc1ccc(-c2nc(CS(=O)(=O)CC(=O)NCCCN(Cc3ccccc3)C(C)C)c(C)o2)cc1	i	i	i	i
O=C(COC(=O)c1n[nH]c2ccccc12)NC(=O)NC1CCCC1	i	i	i	?
CCC(C)(C)C1CCC(=NNC(=O)c2ccoc2C)CC1 (stereo not given)	56.3	69.3	i	i
O=C(Nc1ccc2c(c1)OCCO2)c1c(Cl)cccc1Cl	nt	nt	nt	i
COc1ccc(S(=O)(=O)N(CC(=O)NC(C)c2ccccc2)c2ccc(C)cc2)cc1OC (stereo not given)	nt	nt	i	?
Cc1ccnc(NC(=O)c2ccc(Cl)s2)c1	53	70	i	i
Cc1cc2c(cc1C)NC(CC(=O)Nc1ccccc1SC(F)(F)F)C(=O)N2 (stereo not given)	nt	nt	i	i
S=C(NCCCc1ccccc1)NC1CCCCC1	47	71	i	i
CCC(=O)N1CCc2cc(Br)cc(S(=O)(=O)N3CCC(C(=O)Nc4ccccc4CC)CC3)c21	nt	nt	i	i
O=C1C(c2ccnc3ccccc23)=C(O)c2ccccc21	47.0	+	i	i
CCOC(=O)Cn1nc(C)c(-c2ccccc2)c1N	i	i	i	i
COc1ccc(NC(=O)C2CCN(C(=O)c3ccc(OC)cc3)CC2)cc1	i	i	i	i
COc1ccccc1-c1nc2c(c(SCC(=O)N3CCCCC3)n1)Cc1c(CO)cnc(C)c1O2	i	i	?	?
COc1ccc(CNc2ccc3c(c2)nc(C)n3C)cc1OC	43.7	58.1	i	i
O=C(NCCN1C(=O)C2C3C=CC(C3)C2C1=O)Nc1ccccc1 (stereo not given)	i	i	?	i
COc1ccc(OC)c(CNC(=O)c2cc3c(=O)oc4ccc(C)cc4c3s2)c1	nt	nt	i	i
O=C1NC(=S)N(C(=O)c2ccc(F)cc2)/C1=C/c1ccccc1	14	i	i	i
Nc1nonc1C(=O)OCC(=O)c1ccc(Cl)cc1	i	i	i	i
Cc1ccc(-n2c(C)nc3oc4ccccc4c(=O)c3c2=O)cc1	47.3	120.6	i	i
COc1ccccc1C(=O)Nc1ccc(C(=O)N2CCCCC2)cc1	13	i	i	i
COc1ccccc1CN1CCOc2ccc(CN3CCC(Oc4cccnc4)CC3)cc2C1	nt	nt	nt	i
Cc1ccc(OCCSc2nc3ccccc3n2CC(=O)N2CCOCC2)c(C)c1	nt	nt	i	i
COc1ccc(-n2cc(CNCCc3cnc[nH]3)c(-c3cccc(F)c3)n2)cc1	40.7	i	i	i
COC(=O)c1ccc(-n2c(C)cc(C(=O)COC(=O)C3=COCCO3)c2C)cc1	nt	nt	nt	i
O=C(Nc1ccc(N2CCOCC2)c(Cl)c1)c1c(F)c(F)c(F)c(F)c1F	i	i	i	?
SMILES	CHX counter	Shiga inhibitor	Sm TGR block	FMDV antiviral
Cc1ccc(C)c(CN2C(=O)c3ccccc3S(=O)(=O)c3ccc(C(=O)N(C)C4CCCCC4)cc32)c1	nt	nt	i	i
Cc1cc(C(=O)CSc2nncs2)c(C)n1-c1ccc2c(c1)OCO2	26.1	62.2	i	nt
O=C(O)CCc1cc(I)c(O)c(I)c1	nt	nt	nt	i
CCOc1ccc(NC(=O)c2nccnc2CO)cc1	46	93	i	i
O=[N+]([O-])c1cc(-c2nc(-c3ccccc3)no2)ccc1NC1CCCCC1	nt	nt	i	i
Cc1cc(C(=O)Nc2cccc(NC(=O)c3ccco3)c2)ccc1[N+](=O)[O-]	19	27	i	i
COc1cccc(C2C=C(c3ccc(C)c(C)c3)Nc3nnnn32)c1OC (stereo not given)	nt	nt	i	i
C=CCSc1nnc(N2C(=O)C(O)=C(C(=O)c3ccco3)C2c2ccccc2F)s1 (stereo not given)	i	i	11µM	i
CCOc1cc(C2C3=C(CCCC3=O)N(CC(=O)O)C3=C2C(=O)CCC3)ccc1OC	i	i	89µM	i
O=S(=O)(c1ccccc1)c1nc(-c2cccc(Cl)c2)oc1N1CCOCC1	i	i	32µM!	i
CC(C)NC(=O)CSCc1c(F)cccc1Cl	8.4	i	?	i
COc1ccc(-c2ccn(-c3cccc(F)n3)n2)cc1	48	98	28µM	i
CCOc1ccccc1NC(=O)Cn1c(=O)n(-c2ccc(C)c(C)c2)c(=O)c2oc3ccccc3c21	nt	nt	i	i
O=C(c1nc2ccc(Cl)cn2c1CN1CCCC1)N1CCc2ccccc2C1	i	i	40µM	i
CCC1CCC(C(=O)NNC(=O)c2cc(-c3ccco3)[nH]n2)CC1 (stereo not given)	i	i	22.4µM	i
COc1cccc(CNC(=O)CCC2CCCN(C(=O)c3cccc4c(C)c(C)[nH]c34)C2)c1 (stereo not given)	i	i	?	i
O=C(O)c1ccccc1N/N=C/C1=C(N2CCOCC2)C(=C\c2ccccc2)/CC1	i	58.5	15.8µM	i
CCN1CCc2nc3sc(C(=O)c4ccccc4)c(N)c3cc2C1	nt	nt	i	i
O=C(/C=C/c1ccc2c(c1)OCO2)Nc1nncs1	29.6	44.6	i	i
CCOC(=O)c1[nH]c(C)c(C(=O)NCCc2ccccc2)c1C	nt	nt	i	i
